Bioassay records (PubChem BioAssay)
GSIS activator = GLuc luminescence reporter in INS-1E cells, primary screen for activators of glucose-dependent secretion of insulin; INS-1E GLuc reporter insulin secretion, 2-3 h; activation, % at 16.6 µM; hit rate 0.61% among 370,000;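 active = lowest replicate activation of at least 40%, so every replicate reaches that level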;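 also: 0% = median of neutral control wells and 100% = median of IBMX positive control wells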
HIV Env fusion = inhibitors of HIV-1 Env-driven cell-cell fusion, primary screen, HeLa-JRFL effector, CEM21 target cells, luciferase; inhibition, % at 12.3 µM; hit rate 1.1% among 360,000;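 active = mean replicate inhibition score of at least 50 and every replicate individually at or above 50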;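 also: 0% = plate neutral controls and 100% = maraviroc near 300 nM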
miR-122 sensor = miR-122 Renilla sensor signal increase in Huh7, primary screen, miR-122 inhibitor project, cell-based, single point, plate reader | activation (reporter increase), % at 12.5 µM | hit rate 0.3% among 340,000 | Huh7 miR-122 Renilla luciferase sensor, 48 h; neutral wells = 0, positive control = 100;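 active = mean replicate activation score at least 90 and every replicate individually at or above 90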;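 also: higher luciferase means less miR-122 activity so hits act as miR-122 inhibitors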
C2C12 statin = suppressors of statin myotoxicity in C2C12 myotubes, primary screen, cell-based, single point, plate reader. C2C12 myotubes + simvastatin, ATP luminescence, 48 h; scaled: DMSO 0, geranylgeraniol control 100. rescue of ATP level, % at 7.49 µM. hit rate 0.78% among 330,000. AID 602340, 2012;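 active = mean ATP rescue above about 67%, or every replicate alone reaching that limit, limit read from the data, passing the limit was not always enough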;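 also: myotubes were challenged with 10 µM simvastatin during compound exposure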
EWS-Fli inh = EWS/Fli-driven NR0B1 reporter inhibitors, primary screen, A673 cells, NR0B1 luciferase, luminescence, MLPCN library; viability-normalised; inhibition, % at 12.6 µM; hit rate 0.67% among 350,000; AID 651661, 2012;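 active = mean inhibition of at least 50% after viability correction, with every replicate also passing that limit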;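 also: firefly luciferase signal divided by Alamar Blue viability fluorescence both relative to DMSO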
PAX8 inh HTS = inhibitors of PAX8-driven TPO luciferase reporter, primary screen, RMG-I cells, single concentration. SteadyGlo, 24 h. inhibition, % at 12.6 µM. hit rate 1.2% among 360,000. AID 652154, 2013;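 active = mean replicate inhibition at least 60% with every replicate also reaching 60%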;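 also: luciferase light reporting Pax8 driven TPO promoter activity; plate controls were median of neutral control wells for no effect and mitoxantrone controls for full effect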
* marks the source's active call; other numbers are inactive results; i = inactive; . = no result shown; ! = not active in a repeat; [ ] = dose if it differs, or a comment. The list is not random: actives were taken first. Their share in the collection is about 3.1%.

SMILES	GSIS activator	HIV Env fusion	miR-122 sensor	C2C12 statin	EWS-Fli inh	PAX8 inh HTS
CCOC(=O)c1ccc(NC(=O)O[C@H]2[C@H](OC(=O)Nc3ccccc3)[C@@H](OC(=O)Nc3ccccc3)[C@@H](OC)O[C@@H]2CO)cc1	.	-96[16.7 µM]	.	.	-13	82*
C[C@@H]1CN([C@H](C)CO)C(=O)Cc2cc(NC(=O)NC3CCCCC3)ccc2O[C@@H]1CN(C)Cc1ccc(-c2ccccc2)cc1	-8	11[16.7 µM]	-10[16.7 µM]	-111	6	23
COC(=O)c1ccc(NS(=O)(=O)c2ccc(OC)cc2)cc1	10	-53	13	-39	.	.
C=C(C)CSc1nc2c(c(=O)[nH]c(=O)n2C)n1CCC(C)C	55*	1	-5	20	-7	-21
O=C(CCN1CCC(c2ccccc2)C1)c1ccccc1 (stereo not drawn)	10	.	-1	41	-4	.
COc1ccc(N2C(=O)N3[C@H](c4cccc(C)c4)[C@@H]4C(=O)N(Cc5ccccc5)C(=O)[C@@H]4[C@]3(Cc3ccccc3)C2=O)cc1	-1	86*	.	.	-8	-18
CCN1CCN(Cc2ccc(NC(=O)c3cc(NC(=O)c4cncc(-c5cccs5)c4)cc(OC)c3)cc2C(F)(F)F)CC1	.	-29	-29	-35	64*	51
CN(C[C@H](Cc1ccccc1)N(C[C@H](Cc1ccccc1)N(CCC(C)(C)C)N=O)N=O)N=O	-14	62*	2	-17	22	26
C[C@H]1CN([C@@H](C)CO)C(=O)c2cc(NC(=O)Nc3ccc4c(c3)OCO4)ccc2O[C@H]1CN(C)S(=O)(=O)c1ccc(Cl)cc1	-18	65*[16.7 µM]	-9[16.7 µM]	.	0	.
CN(Cc1ccccc1C#N)S(=O)(=O)c1cccs1	-1	13	-6	6	-17	0
CN1CCN(CCCNC(=O)CCN2C(=O)COc3ccccc32)CC1	10	-7	6	0	.	-9
CC1(Cc2cccc(F)c2)C(=O)Nc2ccc(S(=O)(=O)NC3CCCCC3)cc21 (stereo not drawn)	-17	58*	56	164*	2	7
C=C1CC2C3CC[C@@]4(OCOC45COCO5)[C@@]3(C)C(O)CC2[C@@]2(C)CCC(=O)C=C12 (stereo partly drawn)	-14	-34	-6	10	.	64*
Cc1ccccc1-c1ccc(C2[C@@H]3CN(C(=O)Nc4cccc(F)c4)C[C@H]2N3)cc1 (stereo partly drawn)	93*!	.	.	.	-4	85*!
O=C([C@@H]1[C@@H](CO)[C@@H]2Cn3c(ccc(C4=CCCC4)c3=O)[C@H]1N2C(=O)c1ccncc1)N1CCOCC1	8	3[16.7 µM]	.	40	1	7
COCCNC(=O)C[C@@H]1CC[C@@H]2[C@@H](COc3ccc(NC(=O)COC)cc3C(=O)N2C)O1	-1	-9[16.7 µM]	-4[16.7 µM]	-14	-4	0
COc1ccc2c3c(n(C)c2c1)[C@@H](CO)N(C(=O)C1CCC1)CC31CCN(Cc2cccc(F)c2)CC1	-19	.	.	.	33	35
Cc1ccc(NC(=O)C(=S)NCc2ccco2)cc1	.	.	6	135*	.	.
CN(C)CCCN(C(=O)c1ccco1)c1nc2c(F)cccc2s1	41*	-7	.	.	-1	-21
COC(=O)C[C@H]1CC[C@H]2[C@@H](COc3ccc(NC(=O)c4cc(F)cc(F)c4)cc3C(=O)N2C)O1	-5	-2[16.7 µM]	-13[16.7 µM]	-18	-11	-15
COc1ccc(/C=C/C(=O)c2cc(F)ccc2OC(=O)c2ccccc2)cc1OC	.	i	20	21	.	77*
COc1ccc(NC(=O)Nc2ccc3c(c2)CC(=O)N([C@@H](C)CO)C[C@@H](C)[C@@H](CN(C)C(=O)NC(C)C)O3)cc1	23	-7[16.7 µM]	101*[16.7 µM]	-37	1	0
CC(C)NC(=O)N(C)C[C@H]1Oc2cc(C3=CCCC3)ccc2S(=O)(=O)N([C@@H](C)CO)C[C@@H]1C	-8	2[16.7 µM]	19[16.7 µM]	14	-8	.
COc1cc2c(O)c3c(c(-c4ccc5c(c4)OCO5)c2cc1OC)C(=O)OC3	.	63*	.	-318	.	.
O=C(C[C@@H]1CC[C@H](NC(=O)Nc2cccc(F)c2)[C@@H](CO)O1)NCC1CC1	-9	-5[16.7 µM]	-2[16.7 µM]	-8	-9	-1
SMILES	GSIS activator	HIV Env fusion	miR-122 sensor	C2C12 statin	EWS-Fli inh	PAX8 inh HTS
S=C(NCCCc1cnc[nH]1)NCCCN(Cc1ccccc1)c1ccc(Br)cn1	43	26	-4	-8	13	19
Cc1ccc(C(=O)Nc2ccccc2-c2ccccc2)cc1S(=O)(=O)Nc1cccc(C)c1C	.	14	.	.	.	.
Cc1ccc(CCNc2ccc3ccccc3c2)cn1	.	.	-4	94*	.	.
C=CCOn1c(-n2nc(C)cc2C)nc2ccccc2c1=O	14	-1	-10	-4	12	-21
CC(C)n1cc(/C=C2\NC(=O)N(c3cccc(Cl)c3)C2=O)c2ccccc21	7	-88	4	115*	.	.
Cc1ccc(OCc2nnc(SCc3cc(=O)[nH]c4ccccc34)n2-c2ccccc2)cc1	-38	23	.	.	10	12
CCCC#Cc1cnc2c(c1)C(=O)N([C@H](C)CO)C[C@H](C)[C@H](CN(C)C(=O)C1CCOCC1)O2	-1	-2[16.7 µM]	-2[16.7 µM]	19	-13	.
COc1ccc(NC(=O)N(C)C[C@H]2Oc3ccc(NC(=O)NC4CCCCC4)cc3C(=O)N([C@@H](C)CO)C[C@@H]2C)cc1	2	-4[16.7 µM]	-2[16.7 µM]	36	0	-19
COC(=O)[C@]12C[C@H](CC(=O)N3CCCC3)C(=O)N(CCC3=CCCCC3)C1=C[C@H](C(C)(C)C)O[C@@H]2C	294*	20	.	.	20	-14
O=C(CN1C(=O)C(=O)c2ccccc21)OCN1C(=O)c2ccccc2C1=O	-9	-11	-4	12	11	-16
COc1ccc2nc(C)cc(Sc3nc4ccccc4s3)c2c1	-13	58*	-6	-9	-35	69*
CCCc1ccc(C(=O)O/N=C(\N)c2ccccn2)cc1	0	32	-2	-31	88*	106*
O=C(/C=C/c1c(Cl)nc2ccccn12)Nc1ccc(F)cc1	1	-4	.	.	-7	111*
CCOC(=O)[C@@H](C)N(C(=O)OC(C)(C)C)S(=O)(=O)N(Cc1ccccc1)[C@H](C(=O)OC)C(C)C	.	85*	3	7	3	16
CCNc1nc(NCC)n2c(SCC(=O)N(CC)C3CCCCC3)nnc2n1	74*	-11	.	.	.	1
